Only some compounds are listed: those with a hit (about 11% of all), similar ones and a draw of the others.
HCV inhibitor: blocks hepatitis C virus; Huh7.5.1 HCVcc-Cre infection, luciferase reporter, 44 h; Potency, µM (series often up to 41.8 µM), actives largely listed as inhibitors; hit rate 3.4% among 340,000
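Cells seeded at 1,000/well and cultured 4 h, then compounds added followed by HCVcc-Cre virus (~0.5 moi). After 44 h further culture, luciferase substrate was added, plates held 15 min at room temperature, and luminescence read for 15 sec.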
Pf growth 48h: P. falciparum growth inhibition at 48 hours (one generation); P. falciparum luciferase growth in erythrocytes, 48 h; Potency, µM (highest dose often 28.7 µM), actives largely listed as inhibitors; hit rate 5.9% among 310,000; AID 504832
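Read-out is firefly luciferase luminescence from an integrated reporter in P. falciparum, so falling signal marks reduced parasite growth. Infected erythrocytes were at 2% hematocrit and 0.1% parasitemia (final) in Albumax-supplemented RPMI 1640.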
AMA1-RON2 inh: inhibitors of Plasmodium falciparum AMA1-RON2 interaction; AlphaScreen AMA1-biotinylated RON2 peptide binding; Potency, µM (top dose mostly 58.2 µM), actives largely listed as inhibitors; hit rate 0.2% among 360,000; also: nearly all actives have a fitted effect of over 45% in size
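AMA1 (3D7) with his tag at 25 nM final met compounds first, then biotinylated RON2 peptide at 25 nM; detection used donor plus acceptor beads, 10 µg/mL apiece, read by AlphaScreen after 30 min at room temperature.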
Pf growth 96h: P. falciparum growth inhibition at 96 hours | P. falciparum luciferase reporter growth, 96 h | Potency, µM (top dose mostly 28.7 µM), actives largely listed as inhibitors | hit rate 6.9% among 320,000 | AID 504834
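P. falciparum expressing integrated firefly luciferase grown in erythrocytes (2% hematocrit, 0.05% parasitemia final) with compounds for 96 hours at 37 C, 5% CO2. Growth inhibition read as loss of luminescence after adding luciferase detection reagent.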
Each line names hits and unclear results; the compound was inactive in the other large screens; ! = not active in a repeat. Calls follow the shape of the dose curve; as a rule, active = well fitted curve in the direction sought with a large enough effect; inconclusive = small, poorly fitted or top-dose-only effect, or another doubt; inactive = no such curve, though single readings can be large; an effect the other way counts as inactive or inconclusive.

COc1ccc(N2CCN(C(=O)c3cc4c(s3)-c3ccccc3S(=O)(=O)C4)CC2)cc1	HCV inhibitor 10µM, Pf growth 96h inconclusive
CCOC(=O)C1=C(C)NC(=O)CC1c1cc(OC)c(OC)cc1Br (stereo unspecified)	Pf growth 48h 0.465µM, Pf growth 96h inconclusive
CCN1CCN(c2cc(N3CCCC3)c([N+](=O)[O-])cc2F)CC1	HCV inhibitor inconclusive
COCc1c(C(=O)OCC(=O)N2c3ccccc3NC(=O)C2(C)C)oc2ccccc12	HCV inhibitor inconclusive, Pf growth 48h inconclusive, Pf growth 96h 11.7µM
O=[N+]([O-])c1ccc(COc2ccc(-c3[nH]ncc3-c3ccccc3)c(O)c2)cc1	Pf growth 48h 13µM, Pf growth 96h 6.6µM
CCCN1CNC(=S)N(c2ccccc2OCC)C1	Pf growth 96h inconclusive
Cn1c(Cl)cnc1C(O)c1ccccc1 (stereo unspecified)	Pf growth 96h 6.6µM
Cc1nn2c(-c3ccccc3)nnc2c2ccccc12	Pf growth 96h inconclusive
Cc1ccc(OCCCCn2ccnc2)c(Cl)c1	HCV inhibitor inconclusive, Pf growth 48h inconclusive
CCCOC(=O)c1ccc(-[n+]2c(-c3ccccc3)cc(-c3ccccc3)cc2-c2ccccc2)cc1	HCV inhibitor inconclusive, Pf growth 48h 2.3µM, Pf growth 96h 1.3µM
CCc1sc(C(=O)Nc2nc(-c3ccccn3)cs2)cc1C	HCV inhibitor 17.8µM (no result: Pf growth 48h, Pf growth 96h)
O=C(CCSc1ccc(Cl)cc1)NC1CCCC1	Pf growth 96h 5.86µM
O=[N+]([O-])c1ccc(Sc2ncccn2)c([N+](=O)[O-])c1	HCV inhibitor inconclusive, Pf growth 48h 13µM, Pf growth 96h 3.3µM
O=C(NCc1ccco1)C1CCN(c2ccc(S(=O)(=O)N3CCOCC3)cc2[N+](=O)[O-])CC1	Pf growth 48h inconclusive, Pf growth 96h inconclusive
CCS(=O)(=O)N1Cc2ccccc2CC1C(=O)Nc1nnc(SCc2c(Cl)cccc2Cl)s1 (stereo unspecified)	Pf growth 48h inconclusive, Pf growth 96h inconclusive
COc1ccccc1C(=O)COC(=O)C1CCN(S(=O)(=O)c2ccccc2)CC1	none (no result: HCV inhibitor, Pf growth 48h, Pf growth 96h)
CC(C)OCCCN(CC(O)c1ccccc1)CC(O)c1ccccc1 (stereo unspecified)	Pf growth 48h 10µM, Pf growth 96h inconclusive
COc1ccccc1CNC(=O)CNC(=O)c1sc2ccccc2c1Cl	none
CC(C)n1c(=O)nc(-c2ccccc2)c2cc3c(cc21)OCO3	none (no result: HCV inhibitor, Pf growth 48h, Pf growth 96h)
COc1ccc(OC)c(-c2csc(N(CC3CCCO3)C(=O)C3CCCCC3)n2)c1 (stereo unspecified)	HCV inhibitor inconclusive, Pf growth 48h 2.9µM
CCCN1C(=O)/C(=C/C=C2\N(CC)c3ccccc3C2(C)C)SC1=S	HCV inhibitor inconclusive, Pf growth 48h inconclusive, AMA1-RON2 inh inconclusive, Pf growth 96h 4.15µM
NC(=O)C1CCN(c2ccnc3cc(Cl)ccc23)CC1	Pf growth 48h inconclusive, Pf growth 96h 11.7µM
Cc1ccccc1Oc1nc2c(C)cccn2c(=O)c1/C=C(\C#N)C(=O)Nc1c(C)n(C)n(-c2ccccc2)c1=O	Pf growth 48h inconclusive, Pf growth 96h inconclusive
COc1ccc(C(=O)Nc2cc(C)nn2-c2nc3ccccc3[nH]2)c(OC)c1	HCV inhibitor inconclusive, Pf growth 48h inconclusive
CCCOc1ccc(C(=O)N/N=C/c2c[nH]c3ccc(Br)cc23)cc1	HCV inhibitor 12.6µM, Pf growth 96h inconclusive
COc1cccc(COC(=O)c2cc(S(=O)(=O)N3CCCCC3)ccc2N2CCOCC2)c1OC	Pf growth 48h 6.57µM, Pf growth 96h inconclusive
CCCCC[n+]1ccn(C2=C([O-])c3ccccc3C(=O)/C2=N\S(=O)(=O)c2ccc(Br)cc2)c1	HCV inhibitor inconclusive, Pf growth 48h 1.9µM, Pf growth 96h inconclusive
CC(C)CC[n+]1ccccc1/C=C/c1ccc(N(C)C)cc1	HCV inhibitor 5µM, Pf growth 48h 0.93µM
O=C(COC(=O)c1cc(S(=O)(=O)N2CCCCC2)ccc1N1CCOCC1)c1ccc(F)cc1	HCV inhibitor inconclusive, Pf growth 48h inconclusive
COc1ccc(-c2c(S(=O)(=O)c3ccccc3)cnn2-c2ccccc2)cc1	Pf growth 48h inconclusive, Pf growth 96h 6.57µM
CCCCN(C(=O)c1cc2c(s1)CCCC2)c1c(N)n(CCC)c(=O)[nH]c1=O	none
COc1cccc(CN(C)C(=O)c2ccc(N3CCCC3)c([N+](=O)[O-])c2)c1	Pf growth 96h 13.1µM
COc1cc(Cc2cnc(N)nc2N)cc(OC)c1OC	Pf growth 48h 1.51µM, Pf growth 96h 2.13µM!
Cc1cc(OCCn2ccnc2)ccc1C(C)C	AMA1-RON2 inh inconclusive, Pf growth 96h inconclusive
CNCCc1c(C)n[nH]c1C	Pf growth 96h 12µM
COc1ccc(C(=O)COC(=O)c2cc(S(=O)(=O)N3CCCCC3)ccc2N2CCOCC2)c(OC)c1	HCV inhibitor inconclusive, Pf growth 48h 9.28µM, Pf growth 96h 9.28µM
Cc1c(C(C)(C)C)s/c(=N/S(=O)(=O)c2ccccc2)n1C	Pf growth 48h inconclusive
CS(=O)(=O)c1ccc(Cl)c(NC(=O)c2ccc(-n3cncn3)c([N+](=O)[O-])c2)c1	none (no result: HCV inhibitor, Pf growth 48h, Pf growth 96h)
Cc1cccc2[nH]c(CCNC(=O)C3CCC(=O)N(CCc4cccc(F)c4)C3)nc12 (stereo unspecified)	none
C[C@H]1CN([C@@H](C)CO)S(=O)(=O)c2ccc(Br)cc2O[C@@H]1CN(C)Cc1cccc(F)c1	none (no result: HCV inhibitor, Pf growth 48h, Pf growth 96h)
O=C(Nc1nc(-c2cc(Cl)sc2Cl)cs1)c1ccccc1	HCV inhibitor 11.2µM, Pf growth 96h inconclusive (no result: Pf growth 48h)
COc1ccc2c(c1)C1(C)CC(C)(C)N2C(=O)N1c1ccccc1 (stereo unspecified)	Pf growth 48h inconclusive, Pf growth 96h 10.4µM
Cc1noc(C)c1S(=O)(=O)N1Cc2ccccc2CC1C(=O)N(C)C (stereo unspecified)	none
COc1ccc(C2CC(C(F)(F)F)n3nc(C(=O)N(C)Cc4cn(C)nc4C)c(Cl)c3N2)cc1 (stereo unspecified)	Pf growth 48h 14.7µM
Clc1ccc2c(N3CCNCC3)ccnc2c1	Pf growth 48h inconclusive (no result: Pf growth 96h)
CC12CCC(c3c(C(=O)N4CCOCC4)nn(-c4ccccc4)c31)C2(C)C (stereo unspecified)	Pf growth 48h inconclusive, Pf growth 96h 1.3µM
O=C(NNC(=O)c1ccccc1OCc1ccccc1Cl)c1csc(N2CCOCC2)n1	HCV inhibitor 10µM, Pf growth 48h inconclusive, Pf growth 96h inconclusive
CCC1(C)Cc2ccccc2C(=S)N1 (stereo unspecified)	none
CCOC(=O)C1=CN(Cc2ccco2)S(=O)(=O)N(C)C1c1ccc2ccccc2c1 (stereo unspecified)	HCV inhibitor inconclusive (no result: Pf growth 48h, Pf growth 96h)
CC(=NNC1=NCCN1)c1cnn(C2=NCCN2)c1C	none (no result: HCV inhibitor, Pf growth 48h, Pf growth 96h)
COc1ccc(Cl)cc1C=CC=Nc1ccccc1O	HCV inhibitor inconclusive (no result: Pf growth 48h, Pf growth 96h)
Cc1cccc(N2CCN(C(=O)c3cc(S(=O)(=O)N4CCOCC4)cn3C)CC2)c1C	Pf growth 48h inconclusive, Pf growth 96h inconclusive
CCCCCOc1ccc(/C(C)=N/NC2=NCCN2)cc1	HCV inhibitor inconclusive, Pf growth 48h 7.38µM, Pf growth 96h 11.7µM
COc1ccc(C2c3[nH]c4ccccc4c3CCN2C(=O)c2cn3ccccc3n2)c(F)c1 (stereo unspecified)	Pf growth 48h 15µM, Pf growth 96h inconclusive
CN1OC[C@@H]2CN(Cc3cc(Cl)cc(Cl)c3)[C@H](c3cccc(-c4ccc(C#N)cc4)c3)C[C@@H]21	none (no result: HCV inhibitor, Pf growth 48h, Pf growth 96h)
Cc1cc(C)cc(NC(=O)C2CCN(S(=O)(=O)c3ccc4c(c3)NC(=O)C(C)S4)CC2)c1 (stereo unspecified)	Pf growth 48h inconclusive, Pf growth 96h inconclusive
Nc1c(C(=O)CSc2nc3ccccc3o2)c(=O)[nH]c(=O)n1C1CC1	HCV inhibitor inconclusive

Screening data as filed in PubChem.
